FGF22 binding = FGF22 (human) thermal shift binding | recombinant FGF22 thermal shift, SYPRO orange fluorescence; percent of sucrose octasulfate shift, DMSO zero | activity (Tm shift, normalised), % at 9.99 µM | 340,000 compounds, 1.5% hits;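 active = mean Tm shift, scaled 0 neutral to 100 positive control, at about 1.3% or above, every replicate too, limit read from the data; inconclusive = no clear call, values can overlap the other calls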
RAD52 anneal inh = inhibitors of human RAD52 DNA annealing | P43351 | recombinant RAD52 DNA annealing, FRET fluorescence | inhibition, % at 18.7 µM | 360,000 compounds, 0.46% hits;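 active = every replicate showing at least 50% inhibition; inconclusive = mean inhibition at least 50% but not in every replicate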
DENV2 CPE = inhibitors of DENV2 cytopathic effect; AID 651640; 350,000 compounds, 1.7% hits; DENV2-infected cells, cytopathic effect rescue, plate reader; CPE inhibition, % at 9.99 µM; in the data active = CPE inhibition above about 20%, passing the limit was not always enough; inconclusive = no clear call, values can overlap the other calls; tested in BHK-21 cells
AF4-AF9 inh = blocks AF4 peptide binding to human AF9. AlphaScreen, biotin-AF4 peptide binding to FLAG-AF9. AID 651704. P42568. 350,000 compounds, 0.47% hits. inhibition, % at 10 µM;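 active = every replicate reaching a set inhibition limit, whatever the replicate mean, cut at about 25% in these data; inconclusive = mean inhibition reaches that limit but some replicates miss it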
Target sequence (P42568 whole entry, looked up): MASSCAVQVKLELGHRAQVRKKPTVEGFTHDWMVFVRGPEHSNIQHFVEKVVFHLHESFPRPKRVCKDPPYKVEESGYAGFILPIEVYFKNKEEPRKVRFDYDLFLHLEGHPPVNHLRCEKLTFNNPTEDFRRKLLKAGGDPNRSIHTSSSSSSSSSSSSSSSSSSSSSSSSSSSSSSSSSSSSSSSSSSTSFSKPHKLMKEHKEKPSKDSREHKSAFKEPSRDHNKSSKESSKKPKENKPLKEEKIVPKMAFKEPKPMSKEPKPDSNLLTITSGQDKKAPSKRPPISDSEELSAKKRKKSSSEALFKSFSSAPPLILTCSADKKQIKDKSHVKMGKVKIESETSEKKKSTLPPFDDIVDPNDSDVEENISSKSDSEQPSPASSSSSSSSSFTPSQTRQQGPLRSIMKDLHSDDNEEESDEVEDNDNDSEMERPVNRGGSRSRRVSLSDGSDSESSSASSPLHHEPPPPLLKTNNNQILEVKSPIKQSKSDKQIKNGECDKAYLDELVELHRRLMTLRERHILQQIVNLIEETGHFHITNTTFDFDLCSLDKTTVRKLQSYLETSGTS
ERAP1 inh = blocks human ERAP1 aminopeptidase activity | inhibition, % at 10.7 µM | Q9NZ08 | 340,000 compounds, 0.15% hits | recombinant ERAP1, Leu-AMC fluorescence, 60 min | AID 652197;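 active = mean replicate inhibition of at least 30%, or all replicates individually reaching that 30% level; inactive = mean below 30% and not every replicate reaching it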
AlphaScreen intf = counter-screen: AlphaScreen signal interference; signal luminescence; AC50, µM (doses to about 12 µM); shares compounds with AF4-AF9 inh; 530 compounds, 45% hits; cut-off not given, nearly all actives have AC50 up to about 14 µM
Of the large screens only hits and unclear results are named; the others gave an inactive call (follow-up assays come after a bar, where shown); ! = repeats disagree. The list is not random: actives were taken first. Their share in the collection is about 4%.

O=S(=O)(N1CCCCCC1)N1CCN(S(=O)(=O)N2CCCCC2)CC1	none
Cc1ccc(S(=O)(=O)N(C)C[C@H]2Oc3ccc(NC(=O)c4ccncc4)cc3CC(=O)N([C@@H](C)CO)C[C@H]2C)cc1	none
C[C@@H]1CN([C@H](C)CO)C(=O)c2cccc(NC(=O)Nc3ccccc3)c2O[C@@H]1CN(C)Cc1ccccc1	none
CCOc1ccc(NCC(=O)N/N=C/C=C/c2ccccc2)cc1	none
C[C@H]1CCCCO[C@H](CN(C)Cc2ccc(Cl)c(Cl)c2)[C@@H](C)CN([C@@H](C)CO)C(=O)c2cc(N(C)C)ccc2O1	AF4-AF9 inh 62.7 | AlphaScreen intf 12.8µM
Cc1noc(C)c1S(=O)(=O)Nc1ccc2c(c1)C(=O)N([C@@H](C)CO)C[C@H](C)[C@H](CN(C)S(=O)(=O)c1ccc(F)cc1)OCCCC[C@@H](C)O2	none
COc1ccc(-c2oc3ccccc3c(=O)c2OC(C)=O)cc1	AF4-AF9 inh 55.5 | AlphaScreen intf 7.29µM
COc1cccc(-c2ccc3c(c2)[C@H]2[C@H](CCN2S(=O)(=O)c2cn(C)cn2)[C@H](CO)N3)c1	none
O=C(COC(=O)/C=C/c1cn(-c2ccccc2)nc1-c1ccc2c(c1)OCCO2)NC1CCS(=O)(=O)C1 (stereo not drawn)	none (no result: ERAP1 inh)
CCCNC(=O)N(C)C[C@H]1Oc2ncc(C#Cc3ccncc3)cc2C(=O)N([C@H](C)CO)C[C@@H]1C	none
COc1cc(N(C)C)ccc1C=c1c2ccccc2n2c1cc(-c1ccccc1)[n+]2C	AF4-AF9 inh 84.4, ERAP1 inh 39.7 | AlphaScreen intf 2.07µM
CN(C)c1ccc(C=c2c3ccccc3n3c2cc(-c2ccccc2)[n+]3C)cc1	AF4-AF9 inh 42.7 | AlphaScreen intf 4.4µM
COc1cc(C2CC(=O)Oc3c(C(CCN4CCOCC4)c4ccc(N(C)C)cc4)c(OC)cc(OC)c32)cc(OC)c1OC (stereo not drawn)	AF4-AF9 inh 40.3 | AlphaScreen intf 10.8µM
Nc1ccc2[nH]ncc2c1	AF4-AF9 inh 44.7 | AlphaScreen intf inactive
COc1cc(O)c(C(CCN2CCCCC2)c2ccc(N(C)C)cc2)c(OC)c1 (stereo not drawn)	AF4-AF9 inh 33.3 (no result: ERAP1 inh) | AlphaScreen intf 12.1µM
COc1ccc(S(=O)(=O)Nc2ccc3c(c2)CC(=O)N([C@H](C)CO)C[C@@H](C)[C@H](CN(C)C(=O)Nc2cccc4ccccc24)O3)cc1	none
CO[C@H]1CN(C)C(=O)c2cc(NC(=O)c3nc4ccccc4s3)ccc2OC[C@H](C)N(Cc2cncnc2)C[C@@H]1C	none (no result: ERAP1 inh)
COc1ccc(/C=N/N2CCN(c3ccccc3OC)CC2)cc1Br	AF4-AF9 inh 27.1 | AlphaScreen intf inactive
COc1ccc(CNC(=O)C[C@H]2CC[C@@H](NC(=O)Nc3ccc4c(c3)OCO4)[C@H](CO)O2)cc1	none
CC1NC(=O)NC1CCCCCC(=O)Nc1ccc(F)cc1 (stereo not drawn)	AF4-AF9 inh 92.8 | AlphaScreen intf 0.681µM
O=C(COc1ccc(Cl)c2cccnc12)N1CCOCC1	none
Oc1c(C(c2ccc(Cl)cc2)N2CCCC2)cc(Cl)c2cccnc12 (stereo not drawn)	AF4-AF9 inh 55.6 | AlphaScreen intf inactive
CN(CCc1ccccc1)C(=O)c1ccc(NC(=O)Cc2ccc(NC(=O)C3CCN(C(=O)C4CCCCC4)CC3)cc2)cc1	AF4-AF9 inh 26.6 | AlphaScreen intf inactive
CCCNC(=O)Nc1ccc2c(c1)C(=O)N(C)C[C@@H](OC)[C@H](C)CN(Cc1ccc(-c3ccccn3)cc1)[C@H](C)CO2	none
COc1ccc(N2CCN(CCCNC(=O)C(=O)c3c(C)n(C)c4ccccc34)CC2)cc1	AF4-AF9 inh 37.0 | AlphaScreen intf inactive
COc1cccc(NC(=O)C[C@H]2CC[C@H]3[C@@H](COc4ccc(NC(=O)C5CCCCC5)cc4C(=O)N3C)O2)c1	none
c1ccc2c(c1)nc(Nc1ccc(N3CCCCC3)cc1)c1nncn12	AF4-AF9 inh 36.4 | AlphaScreen intf inactive
CN(C)CC(=O)N[C@@H]1CC[C@@H](CCNC(=O)C2CC2)O[C@@H]1CO	none (no result: FGF22 binding)
C[C@H]1CN([C@@H](C)CO)C(=O)c2cc(N(C)C)ccc2O[C@@H]1CN(C)Cc1ccc(Cl)c(Cl)c1	AF4-AF9 inh 28.5 | AlphaScreen intf inactive
CCN(CC)CCC(c1ccc(N(C)C)cc1)c1c(OC)cc(OC)c2c(-c3ccccc3)cc(=O)oc12 (stereo not drawn)	AF4-AF9 inh 51.0 | AlphaScreen intf 4.82µM
CCN1CCN(C2=C(NS(=O)(=O)c3ccccc3)C(=O)c3ccccc3C2=O)CC1	none
COC1=C(Nc2ccccc2OC)C(=O)c2ccccc2C1=O	AF4-AF9 inh 50.3 | AlphaScreen intf 7.93µM
COc1ccc(-c2ccc3c(c2)O[C@H](CN(C)C)[C@@H](C)CN([C@@H](C)CO)S3(=O)=O)cc1	none
